Reference: PubChem BioAssay (NCATS)
Results filed as inconclusive are left out. Where a call stands in place of a potency, no number is given. Activity calls are given as the source filed them. The call rests on the fitted dose curve; in most records, active means well fitted cell-killing curve with a large enough effect; inconclusive means small, poorly fitted or top-dose-only effect, or effect the other way; inactive means flat fitted curve, though single readings scatter.

Assay: S16 Schwann cell viability assay (CellTiter-Glo assay) (AID 624031);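 further: cellular ATP luminescence as a viability measure; nearly all actives have a fitted effect of over 70% in size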
Conditions: S16 rat Schwann cells viability, 24 h; series mostly up to 57.5 µM
Outline: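 Native S16 rat Schwann cells, 500-750 cells/well in DMEM with 10% FBS, dosed with compound after overnight culture and incubated 24h at 37 degree Celsius/5% CO2. Viability by CellTiter-Glo luminescence; % activity normalized to no-cell wells and DMSO-treated cells.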

Row | SMILES | Potency
1 | O=C(O)c1cccnc1 | inactive
2 | CCC(C)(C)c1ccc(CC(C)CN2C[C@@H](C)O[C@@H](C)C2)cc1 (stereo partly drawn) | inactive
3 | C#CCN[C@@H]1CCc2ccccc21 | inactive
4 | Clc1ccccc1CN1CCc2sccc2C1 | inactive
5 | Cc1oc(=O)oc1CN1CCN(c2cc3c(cc2F)c(=O)c(C(=O)O)c2n3C(C)S2)CC1 (stereo not drawn) | inactive
6 | CN1CCN(c2c(F)cc3c(=O)c(C(=O)O)cn(CCF)c3c2F)CC1 | inactive
7 | NC(=O)c1cccnc1 | inactive
8 | COc1nc(N)nc2c1ncn2[C@@H]1O[C@H](CO)[C@@H](O)[C@@H]1O | inactive
9 | O=S(=O)(c1cccc2cnccc12)N1CCCNCC1 | inactive
10 | O=S(=O)(O)CCS | inactive
11 | CCOC(=O)[C@H](CCc1ccccc1)N[C@H]1CS[C@H](c2cccs2)CN(CC(=O)O)C1=O | inactive
12 | COc1cnc(NS(=O)(=O)c2ccc(N)cc2)nc1 | inactive
13 | Nc1nc(N)nc(-c2cc(Cl)ccc2Cl)n1 | inactive
